# Screening data as filed in PubChem BioAssay.
# CHO-K1 Ca antag: counter-screen for M1 antagonists: effect in parental CHO-K1 cells; ATP-induced calcium, Fluo-8 fluorescence; inhibition, % at 3 µM; 0.6% of 360,000 active; AID 602250;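 active means inhibition above a per-plate cutoff, the plate's mean sample inhibition plus 3 SD, cut at about 24% in these data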
# CHRM1 antagonist: antagonists of human M1 muscarinic receptor; P11229; CHO-K1 hM1, Fluo-8 calcium fluorescence, ACh EC80 antagonist; inhibition, % at 3 µM; 1.3% of 360,000 active; AID 588852;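 active means percent inhibition above its own plate's cutoff, namely the mean of that plate's compound wells plus 3 SD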;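 further: peak over basal fluorescence ratio during 140 s after agonist addition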
# Target sequence (P11229 whole entry, looked up): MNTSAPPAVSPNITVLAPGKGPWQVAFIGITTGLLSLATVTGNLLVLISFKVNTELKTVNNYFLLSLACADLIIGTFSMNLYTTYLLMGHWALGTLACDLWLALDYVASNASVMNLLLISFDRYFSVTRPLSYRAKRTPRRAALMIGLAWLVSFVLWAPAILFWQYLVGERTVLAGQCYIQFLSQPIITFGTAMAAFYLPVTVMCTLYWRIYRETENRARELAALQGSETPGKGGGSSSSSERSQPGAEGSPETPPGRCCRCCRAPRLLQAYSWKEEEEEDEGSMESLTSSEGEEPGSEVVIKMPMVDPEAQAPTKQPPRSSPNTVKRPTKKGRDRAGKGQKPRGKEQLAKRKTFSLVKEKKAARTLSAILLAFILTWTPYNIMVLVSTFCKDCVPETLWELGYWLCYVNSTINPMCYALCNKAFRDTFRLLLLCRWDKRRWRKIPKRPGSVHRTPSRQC
# CHRM1 PAM: positive allosteric modulators of human M1 muscarinic receptor; activation, % at 3 µM; P11229; CHO-K1 hM1, Fluo-8 calcium fluorescence, ACh EC20; 0% = ACh EC20, 100% = maximal ACh; 0.088% of 360,000 active; AID 588819; in the data active means activation above about 19%, passing the limit was not always enough
# CHRM1 agonist: agonists of human M1 muscarinic receptor | P11229 | CHO-K1 hM1, Fluo-8 calcium fluorescence, agonist mode; 0% DMSO, 100% acetylcholine EC100 | AID 588814 | 0.33% of 360,000 active | activation, % at 3 µM;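 active means activation above the run's mean compound activation plus 3 SD, cut at about 16% in these data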;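 further: peak over basal fluorescence ratio within a 140 s kinetic read after compound addition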
# CHO-K1 Ca ag: nonselective activator or artifact in parental CHO-K1 cells | Fluo-8 calcium fluorescence; scaled to maximal ATP response, vehicle zero | activation, % at 3 µM | 0.48% of 360,000 active; in the data active means activation above about 15%;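 further: untransfected CHO-K1 host cells lacking M1 receptor as counterscreen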
# CHO-K1 Ca PAM: counter-screen for M1 PAMs: effect in parental CHO-K1 cells. 0.02% of 360,000 active. ATP EC20, Fluo-8 calcium fluorescence; 0% at ATP EC20, 100% at ATP max. activation, % at 3 µM. AID 602247;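 active means activation above the run cutoff, the mean activation of all test compounds plus 3 SD, cut at about 40% in these data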;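 further: peak over basal fluorescence ratio in a 140 s read after ATP addition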
# Numbers stand for hits; i = inactive; nt = not tested or not shown. An excerpt weighted towards active compounds, which were near 2.3% of everything screened.
SMILES,CHO-K1 Ca antag,CHRM1 antagonist,CHRM1 PAM,CHRM1 agonist,CHO-K1 Ca ag,CHO-K1 Ca PAM
CN(Cc1ccon1)Cc1cn(C)nc1-c1cccc(Cl)c1,i,i,i,i,i,i
CCOc1ccc(CCNC(=O)CSc2n[nH]c(N)n2)cc1OCC,i,i,i,i,i,i
N/C(Cc1ccccc1Sc1ccccc1)=N\O,i,i,i,i,i,i
CC1(C(=O)Nc2ccc3[nH]ncc3c2)CCN1C(=O)Cc1ccc(-c2ccccc2)cc1 (stereo not drawn),i,28,i,i,i,i
CN1CCN(C(=O)Nc2cccc(-c3ccccc3)c2)CC1,i,31.0,i,i,i,i
O=C(NC(=S)NNC(=O)c1cccs1)c1ccccc1,i,i,i,i,i,i
CCCN1CCN(S(=O)(=O)c2ccc(-n3cnnn3)cc2)CC1,i,i,i,i,i,i
CCCN(C(=O)CSCc1ccc(C)cc1)c1c(N)n(Cc2ccccc2)c(=O)[nH]c1=O,i,i,i,i,i,i
COc1ccc([N+](=O)[O-])cc1NC(=O)C(C)Sc1nc(C)c(C)c(C)n1 (stereo not drawn),i,i,i,i,i,i
Cc1ccc2nc(N(CCCN(C)C)C(=O)c3ccc(S(=O)(=O)N4CCCCCC4)cc3)sc2c1,i,i,i,i,i,i
Cc1cc(C)c(S(N)(=O)=O)c(C)c1N(C)S(=O)(=O)c1ccccc1,i,i,i,i,i,i
N#Cc1ccc(OCC(O)CN2CCC(C(O)(c3ccccc3)c3ccccc3)CC2)cc1 (stereo not drawn),i,32,i,i,i,i
O=C(Nc1nc2ccccc2[nH]1)NC1CCCCC1,i,i,i,i,23.4,i
CCN(CC)CCCn1c(C)cc2c(c1=O)C(c1cccc(Cl)c1)C(C#N)=C(N)O2 (stereo not drawn),i,60,i,i,i,i
CCCCOc1ccc(C2=CSC3=NCCN23)cc1[N+](=O)[O-],i,59,i,i,i,i
C=CS(=O)(=O)c1ccc(Oc2ccc(S(=O)(=O)C=C)cc2)cc1,i,i,i,i,15,i
Cc1c(Br)c(C(=O)NNC(=O)c2ccc(C(C)(C)C)cc2)nn1C,i,i,i,i,i,i
CC(C)(C)c1cc(Cl)ccc1OCCOCCN1CCCC1,i,i,i,i,i,i
O=C(Nc1nnc(SCc2ccc(Cl)cc2)s1)C1CCCO1 (stereo not drawn),31,i,i,i,i,i
O=[N+]([O-])c1ccc(N(CC2CO2)S(=O)(=O)c2ccccc2)cc1 (stereo not drawn),i,i,i,i,i,i
CC(C)NC(=O)CN1CCN(Cc2nc(C(c3ccccc3)c3ccccc3)no2)CC1,i,52,i,i,i,i
Cc1[nH]c2ccccc2c1/C=N\NC(=O)c1ccco1,i,i,24.3,i,i,i
COc1ccc(C2/C=C\CN(C(=O)C3CCCCC3)CC(=O)N2Cc2ccc(F)cc2)cc1 (stereo not drawn),i,i,i,i,i,i
N#C/C(=C/c1ccc(N2CCOCC2)o1)c1nc2ccccc2[nH]1,i,i,i,25.2,18.9,i
c1ccc(Oc2cc(-n3cncn3)ncn2)cc1,i,i,i,i,i,i
SMILES,CHO-K1 Ca antag,CHRM1 antagonist,CHRM1 PAM,CHRM1 agonist,CHO-K1 Ca ag,CHO-K1 Ca PAM
Cc1ccc(S(=O)(=O)N2C[C@@H]3CCCC[C@@H]3[C@@H](C)[C@H]2c2cn(Cc3ccccc3)c3ncccc23)cc1,i,i,29,i,i,i
Cc1nc2c(OCc3ccc(C(F)(F)F)cc3)cccn2c1N(C)CC1CC1,i,36.0,i,i,i,i
CCc1ccccc1NC(=O)COc1ccc2c(c1)OCO2,i,i,i,i,i,i
O=C(Cn1c(=O)oc2ccc(Cl)cc21)Nc1ccon1,i,i,i,i,i,i
COc1ccccc1N1CCN(Cc2cc(=O)c(OCC(=O)NC(C)C)co2)CC1,i,i,i,i,i,i
COc1ccc(Nc2nc(N)nc(CSC(=S)N3CCCCC3C)n2)cc1 (stereo not drawn),i,i,i,i,22.4,i
